Screening results (PubChem)
CYP2C19 inhib: inhibitors of human CYP2C19; P33261; CYP2C19 Supersomes, luciferin-H EGE luminescence, 30 min; inhibition, % at 5 µM; hit rate 21% among 96,000; AID 778;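 active means CYP2C19 inhibition above a set limit at 5 µM in the primary screen, cut at about 50% in these data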;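 further: plate controls were negative control wells for no effect and 2.5 mM tranylcypromine positive control for full effect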
D1 allo mod: allosterically modulates the human D1 dopamine receptor; P21728; HEK293 D1, CRE-luciferase, dopamine EC30 potentiation; actives deviate in either direction; B-score at 10 µM; hit rate 5.9% among 58,000; AID 641;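 active means luminescence count or its row- and column-corrected plate score outside the 99.7% band of the plate's sample wells, on either side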
Target sequence (P21728 whole entry, looked up): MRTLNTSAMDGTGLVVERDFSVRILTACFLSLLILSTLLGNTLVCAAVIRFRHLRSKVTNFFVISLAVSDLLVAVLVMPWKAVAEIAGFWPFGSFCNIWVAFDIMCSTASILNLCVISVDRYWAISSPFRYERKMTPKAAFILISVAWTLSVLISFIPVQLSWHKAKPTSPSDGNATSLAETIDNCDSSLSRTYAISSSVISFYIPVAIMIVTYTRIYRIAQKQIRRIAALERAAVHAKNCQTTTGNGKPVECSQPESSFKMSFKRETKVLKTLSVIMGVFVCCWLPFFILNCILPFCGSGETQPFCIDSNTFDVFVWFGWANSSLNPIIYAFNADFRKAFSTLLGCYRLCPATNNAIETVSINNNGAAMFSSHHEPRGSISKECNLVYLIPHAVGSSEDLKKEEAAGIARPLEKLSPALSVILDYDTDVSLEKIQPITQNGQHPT
CYP2C19 activ: cytochrome P450 2C19 (human) activation; activation factor at 5 µM; P33261; 96,000 tested, under 10 active; recombinant CYP2C19, luciferin-H EGE luminescence; hits give high values; 0 = fully inhibited enzyme, 1 = untreated enzyme;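 active means activation factor of at least 2 at 5 µM in the primary screen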;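 further: 0 = wells with 2.5 mM tranylcypromine and 1 = vehicle-only wells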
DAT uptake mod: modulates human dopamine transporter uptake under cocaine | B-score at 10 µM | LLC-PK1 hDAT cells, [14C]-dopamine uptake with cocaine IC80; actives deviate in either direction | hit rate 1.3% among 110,000;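 active means Z score or B-score, a plate-position-corrected score, falls beyond the plate's 99.7% confidence bounds, in either direction; inactive means both scores lie inside the 99.7% bounds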;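 further: scored against the spread of the other compound wells on the same plate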
CYP2C9 inhib: inhibitors of human CYP2C9 | AID 777 | hit rate 20% among 96,000 | inhibition, % at 5 µM | CYP2C9 Supersomes, luciferin-H conversion, luminescence | P11712;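 active means blocking of liver enzyme CYP2C9 beyond about 50% at 5 µM, limit read from the data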
CYP2C9 activ: increases human cytochrome P450 2C9 activity; P11712; recombinant CYP2C9, luciferin-H conversion, luminescence; hits give high values; factor 1 = untreated enzyme, 0 = blocked; activation factor at 5 µM; hit rate 1.4% among 96,000; AID 1024;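 active means activation factor of 2 or more for CYP2C9 at a 5 µM dose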;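 further: 0 = sulfaphenazole-blocked wells and 1 = vehicle-only wells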
Starred values were filed as active, the others as inactive; / = not tested or not shown; ! = a repeat was not active. Sampled rows, rich in hits. Any-hit rate of the full collection: about 28%.

SMILES | CYP2C19 inhib | D1 allo mod | CYP2C19 activ | DAT uptake mod | CYP2C9 inhib | CYP2C9 activ
Cc1cc(C)c2c(n1)nn1c(N3CCN(c4ccccn4)CC3)cc(C)nc21 | 27.1 | -0.808 | 0.7 | / | 33.5 | 0.7
CCOC(=O)c1sc(N)nc1C(C)(C)C | 58.4* | / | 0.4 | -0.0295 | 42.3 | 0.6
CCOC(=O)C1=C(O)/C(=C/c2cn(CC(=O)N3CCCC3)c3ccccc23)SC1=Nc1ccccc1 | / | / | / | -8.27* | / | /
OC(CN1CCN(c2cccc(C(F)(F)F)c2)CC1)c1c[nH]c2ccccc12 (stereo not given) | 21.7 | -0.788 | 0.8 | 0.405 | -53.8 | 1.5
Cc1c(NS(=O)(=O)N2CCCCC2)c(=O)n(-c2ccccc2)n1C | 73.7* | / | 0.3 | -0.332 | 9.5 | 0.9
COc1ccc(CN2[C@@H](CC(=O)O)c3ccccc3S2(=O)=O)cc1 | / | / | / | 0.714 | / | /
Cc1cc(/N=C/C=C2\N(C)c3ccccc3C2(C)C)n(CCC#N)n1 | 55.2* | -1.85 | 0.4 | 0.602 | 40.7 | 0.6
CCC12CCCN3CCC4(C(=C(C(=O)OC)C1)Nc1ccccc14)C32 (stereo not given) | 63.4* | -0.0985 | 0.4 | -0.914 | 58.2* | 0.4
O=C(Nc1nnc(C(F)(F)F)s1)C1COc2ccccc2O1 (stereo not given) | 56.0* | / | 0.4 | -2.13 | 98.7* | 0
CCC(C)C(=O)Nc1nc(C)c(-c2csc(Nc3ccc(Cl)cc3)n2)s1 (stereo not given) | 40.2 | / | 0.6 | 2.19 | 57.6* | 0.4
Cc1cc(C)nc(NC2=NCC(=O)N2c2ccc3c(c2)OCCO3)n1 | 6.7 | 0.201 | 0.9 | 1.56 | -1.0 | 1
S=C(c1ccccc1)N(c1ccccc1)c1ccccc1 | 93.9* | / | 0.1 | -0.924 | 30.6 | 0.7
O=C(NCCCCCCNC(=O)c1ccc(Br)s1)c1ccc(Br)s1 | / | / | / | 0.862 | / | /
Fc1cccc(Cl)c1CNCc1ccccc1Cl | 85.5* | / | 0.1 | -0.711 | 30.5 | 0.7
C=CCn1c(SCn2nnc3ccccc3c2=O)nnc1C1CCCCC1 | 97.6* | -0.481 | 0 | -0.0227 | 9.9 | 0.9
COCc1nc2ccccc2n1CCCOc1ccccc1 | 97.3* | -1.19 | 0 | -1.02 | 77.7* | 0.2
Cn1c(=O)[nH]c(=O)c2c1nc(CN1CCN(c3cccc(Cl)c3)CC1)n2Cc1ccccc1Cl | 2.2 | -1.38 | 1 | 0.191 | 73.4* | 0.3
Cc1sc(-n2c(C)cc(/C=C3\SC(=S)NC3=O)c2C)c(C#N)c1C | / | / | / | 0.978 | / | /
O=S(=O)(c1cccs1)N1CN(CC2CCCO2)c2nc3ccccc3nc21 (stereo not given) | 31.9 | / | 0.7 | -1.06 | 28.0 | 0.7
O=C(NCCn1ccc2ccccc21)c1ccc(S(=O)(=O)N2CCOCC2)cc1 | -9.8 | 0 | 1.1 | -0.39 | 22.3 | 0.8
Cc1ccc(/C=C2/CCc3c([nH]c4ccccc34)C2=O)cc1 | 63.4* | / | 0.4 | / | 24.5 | 0.8
COc1ccc(C(C)=O)cc1CSc1nc2ccccc2o1 | 41.4 | 0.558 | 0.6 | -1.45 | 56.3* | 0.4
CC(C)COC(=O)NCCCOC(=O)Nc1ccccc1 | 38.4 | -1.9 | 0.6 | 0.147 | 45.2 | 0.5
C=CCC(c1ccccc1F)N(CCN1CCOCC1)C(=O)Nc1cccc(Cl)c1 (stereo not given) | 31.2 | / | 0.7 | 0.545 | 86.6* | 0.1
O=C(CSc1nnnn1-c1ccccc1)NC(=O)NCc1ccco1 | -0.6 | / | 1 | 0.684 | -36.3 | 1.4
SMILES | CYP2C19 inhib | D1 allo mod | CYP2C19 activ | DAT uptake mod | CYP2C9 inhib | CYP2C9 activ
CCn1c(=O)c(C(=O)NCCc2ccccc2)c(O)c2ccccc21 | 50.1* | -0.375 | 0.5 | 0.267 | 19.9 | 0.8
C=C(C)COc1ccc(-c2n[nH]c(C)c2Oc2ccccc2OC)c(O)c1 | 81.0* | -0.701 | 0.2 | 2.96 | 80.6* | 0.2
COc1ccc(S(=O)(=O)N2CN(Cc3ccco3)c3nc4ccccc4nc32)cc1 | 69.8* | 0.205 | 0.3 | -0.342 | 53.9* | 0.5
CCOc1ccc(CCNC(=O)C2=C(C)C(=O)OC23CCC(C)CC3)cc1 (stereo not given) | / | / | / | 0.00749 | / | /
CCCCC1=CC2=CC(=O)C(C)(OC(=O)c3ccc(Cl)nc3)C(=O)C2=CO1 (stereo not given) | / | / | / | 0.0425 | / | /
Cc1cc(C)c(NC(=O)CN2CCN3CCCC3C2)c(C)c1 (stereo not given) | -0.5 | -0.231 | 1 | -0.101 | -10.5 | 1.1
Cc1ccc(N2CC(C(=O)N3CCCc4ccccc43)CC2=O)cc1 (stereo not given) | 68.2* | 0.24 | 0.3 | -0.902 | 96.3* | 0
CCN(Cc1ccccc1)C(c1ccc(Cl)cc1)c1nnnn1C(C)(C)C (stereo not given) | 16.3 | / | 0.8 | 0.0497 | 23.4 | 0.8
CCCn1nc(Oc2nc(NCC)nc(NC(C)C)n2)ccc1=O | 19.8 | / | 0.8 | -0.357 | 5.1 | 0.9
COC(=O)c1c(NC(=O)Cc2cccs2)sc2c1CCCC2 | 21.8 | 2.74* | 0.8 | -0.0128 | 34.7 | 0.7
Cn1cc(S(=O)(=O)Cc2ccc(F)cc2)c2ccccc21 | / | -0.374 | / | / | / | /
COc1ccc(N2CCN(C(=O)CN(c3ccccc3)S(=O)(=O)c3ccc(OC)cc3)CC2)cc1 | -19.1 | / | 1.2 | 1.41 | 12.0 | 0.9
C1CCc2c(nnc3c2-c2nonc2CC3)C1 | 6.5 | 0.169 | 0.9 | -1.54 | 12.0 | 0.9
OCCCc1nc2ccccc2n1CCOc1ccccc1 | 84.1* | 0.281 | 0.2 | -0.904 | 42.1 | 0.6
N#Cc1ccccc1Sc1ccccc1C(=O)Nc1ccccc1 | 51.7* | / | 0.5 | -0.877 | 49.5 | 0.5
Cc1cc(NC(=O)CSc2nc3c(sc4ccccc43)c(=O)n2CCCN2CCOCC2)n[nH]1 | 52.0* | / | 0.5 | -0.0805 | 19.8 | 0.8
Cc1cc(N/C=C2\CCCCC2=O)no1 | 6.7 | -0.485 | 0.9 | 0.409 | -23.7 | 1.2
CC(C)(C)NC(=O)c1cccc(NC(=O)c2ccc(NC(=O)c3ccco3)cc2)c1 | 73.8* | -1.65 | 0.3 | 1.58 | 96.8* | 0
Cc1cc(C)cc(N2CCCC2=O)c1 | / | / | / | -0.194 | / | /
O=C1c2ccc(Oc3ccc4c(c3)C(=O)N(CCCO)C4=O)cc2C(=O)N1CCCO | 12.0 | -0.218 | 0.9 | 0.161 | -3.2 | 1
COC(=O)C1=C(C(=O)OC)[C@@H]2N(C)c3ccc(OC)cc3[C@@]23C[C@@H](C(=O)OC)N(C(=O)COCc2ccccc2)C3=N1 | / | / | / | 0.244 | / | /
CN(C)c1nc(NCc2ccccc2)nc(Oc2ccc(=O)[nH]n2)n1 | 59.6* | 2.14 | 0.4 | -0.466 | 14.5 | 0.9
COc1ccccc1N1CCN(C(=O)C2c3ccccc3Oc3ccccc32)CC1 | 98.1* | -0.795 | 0 | -0.0726 | 99.9* | 0
O=C(CSc1n[nH]c(-c2ccco2)n1)N1c2ccccc2Sc2ccccc21 | 48.1 | 1.25 | 0.5 | 0.352 | 51.6* | 0.5
Clc1ccc(COn2nnc3ccccc32)c(Cl)c1 | 64.3* | -0.188 | 0.4 | 0.0227 | 7.8 | 0.9
O=C(Nc1nc(-c2nc3ccccc3s2)cs1)C1CC1 | 50.9* | -3.39* | 0.5 | 0.763 | 18.6 | 0.8
COC(=O)[C@@]1(Cc2ccccc2)[C@H]2c3cc(C(=O)N4CCCC4)n(Cc4ccsc4Br)c3C[C@H]2CN1C(=O)c1ccccc1 | / | / | / | -0.343 | / | /
